PubChem BioAssay (EPA / NIEHS)
Inconclusive results are not listed. Active and inactive are the calls of the source. Rule for the calls: active = hit-call score of the fitted dose curve at least 0.9, where 1 is the maximum; inconclusive = response in the unintended direction; inactive = score below 0.9.

Read-out: xenobiotic metabolism (CYP1A1), CYP1A1 (gene 1543)
Test: CLD_CYP1A1_48hr: CellzDirect (CLD) Gene Expression Assay for xenobiotic metabolism (CYP1A1) at 48 hours (AID 2283705)
Protocol: CLD_48hr is a cell-based, multiplexed-readout assay that uses hepatocyte, a human liver primary cell, with measurements taken at 48 hours after chemical dosing in a 96-well plate.CLD_CYP1A1_48hr is one of 16 assay component(s) measured or calculated from the CLD_48hr assay. It is designed to make measurements of mRNA induction, a form of inducible reporter, as detected with chemiluminescence signals by Quantitative Nuclease Protection Assay (qNPA) technology.Data from the assay component CLD_CYP1A1_48hr was analyzed at the endpoint, CLD_CYP1A1_48hr, in the positive analysis fitting direction relative to DMSO as the negative control and baseline of activity. Using a type of inducible reporter, gain-of-signal activity can be used to understand changes in the reporter gene as they relate to the gene CYP1A1. Furthermore, this assay endpoint can be referred to as a primary readout. To generalize the intended target to other relatable targets, this assay endpoint is annotated to the cyp intended target family, where subfamily is xenobiotic metabolism.
Human hepatocyte cultures were treated daily for two consecutive days with fresh dosing solutions containing appropriate concentrations of the 320 ToxCast chemicals (chemical identities were blinded to CellzDirect and other ToxCast collaborators), vehicle control (0.2% DMSO), and positive control inducers as summarized in Table 1. Due to the large number of treatment groups and chemicals examined, the ToxCast chemicals were divided into two groups (spanning two independent cultures of hepatocytes from separate donor preparations (Hu778: ToxCast plates 1 and 2; Hu776: ToxCast plates 3 and 4). Each preparation of human hepatocyte cultures was treated with respective vehicle control, medium only control, set of six positive controls/reference chemicals for the five hepatic receptor pathways, and a subset of eight of the ToxCast chemicals (indoxacarb, pyrithiobac-sodium, norflurazon, cyhalofop-butyl, methomyl, thiram, acetochlor, and propiconazole). These replicate data, coupled with internal replicates designed within the blinded ToxCast chemical library, provided additional data to evaluate interindividual differences between hepatocyte preparations and their potential impact on chemical profiles.Cell morphology and integrity were evaluated using phase-contrast microscopy as an indicator of hepatocyte cell health (Tyson & Green, 1987). Cultures for each treatment group (i.e., media, vehicle [0.2% DMSO], positive control inducers [multiple concentrations], and the ToxCast chemicals [multiple concentrations]) were observed and cell morphology was assessed relative to vehicle control cultures at each harvest time point (0, 6, 24, or 48 h). […] Images were evaluated at the conclusion of the study to assess changes in cell integrity and account for the effects of chemical exposure on uncharacteristic changes in concentration-dependent gene expression profiles. The results from these determinations of apparent cytotoxicity were annotated (yes/no) alongside the corresponding qNPA data for reference.At the conclusion of each treatment period, hepatocyte cultures (96-well) were washed with 1 volume of HBSS, lysed by addition of 25 ul ArrayPlate lysis buffer (HTG, Tucson, AZ), and 70 ul/well of Denaturation Oil, denatured by incubation at 95C for 10 min, and frozen at approximately -70C until analysis by nuclease protection assay (qNPA) (Roberts et al., 2007). For qNPA analysis, cell lysates were thawed at 50C for approximately 30 min, qNPA probes were added, and samples were incubated at 95C for 10 min to begin the detection process by denaturing the target RNA, dissociating the duplexes and secondary structure hybridization. At the conclusion of the hybridization period, S1 nuclease reagent was added to each sample to digest all nonprotected nucleotides at 50C for 60-90 min. […]

Row | Structure (SMILES) | AC50 | outcome
1 | COP(=S)(OC)Oc1ccc([N+](=O)[O-])cc1 | 12.2 µM (active) | 
2 | O=C(O)CCCOc1ccc(Cl)cc1Cl |  | inactive
3 | CCOCN(C(=O)CCl)c1c(C)cccc1CC | 1.85 µM (active) | 
4 | O=S(=O)(O)C(F)(F)C(F)(F)C(F)(F)C(F)(F)C(F)(F)C(F)(F)C(F)(F)C(F)(F)F |  | inactive
5 | CCC(C)(NC(=O)c1cc(Cl)c(C)c(Cl)c1)C(=O)CCl (stereo not given) | 3.97 µM (active) | 
6 | COc1nn(CSP(=S)(OC)OC)c(=O)s1 | 11.2 µM (active) | 
7 | CN1CSC(=S)N(C)C1 |  | inactive
8 | CC1(C)C(C=C(Cl)Cl)C1C(=O)OC(C#N)c1ccc(F)c(Oc2ccccc2)c1 (stereo not given) |  | inactive
9 | COc1cc(OC)nc(NC(=O)NS(=O)(=O)c2cc(NC=O)ccc2C(=O)N(C)C)n1 |  | inactive
10 | [2H]C1([2H])[n+]2ccccc2-c2cccc[n+]2C1([2H])[2H] | 20 µM (active) | 
11 | O=C(Nc1ccccc1)Nc1cnns1 | 20 µM (active) | 
12 | CC(C)(C)C(O)/C(=C\c1ccc(Cl)cc1Cl)n1cncn1 (stereo not given) | 20 µM (active) | 
13 | CC(C)OC(=O)Nc1cccc(Cl)c1 | 5.09 µM (active) | 
14 | CNC(=O)/C=C(\C)OP(=O)(OC)OC |  | inactive
15 | CCCN(CCC)c1c([N+](=O)[O-])cc(C(F)(F)F)cc1[N+](=O)[O-] | 15.3 µM (active) | 
16 | C[C@H]1[C@H](c2ccc(Cl)cc2)SC(=O)N1C(=O)NC1CCCCC1 | 34 µM (active) | 
17 | CCc1ccc(C(=O)NN(C(=O)c2cc(C)cc(C)c2)C(C)(C)C)cc1 |  | inactive
18 | CNC(=O)Oc1cccc(N=CN(C)C)c1 |  | inactive
19 | O=C(O)C(F)(F)C(F)(F)C(F)(F)C(F)(F)C(F)(F)C(F)(F)C(F)(F)F | 0.0776 µM (active) | 
20 | CNC(=O)Oc1ccccc1OC(C)C |  | inactive

Row | Structure (SMILES) | AC50 | outcome
21 | O=C(O)COc1ccc(Cl)cc1Cl |  | inactive
22 | COC(=O)c1ccccc1CS(=O)(=O)NC(=O)Nc1nc(OC)cc(OC)n1 |  | inactive
23 | COP(=S)(OC)Oc1ccc(SC)c(C)c1 | 33.4 µM (active) | 
24 | CC(C)(C)C(O)C(Oc1ccc(Cl)cc1)n1cncn1 (stereo not given) | 5.32 µM (active) | 
25 | CCOC1Oc2ccc(OS(C)(=O)=O)cc2C1(C)C (stereo not given) |  | inactive
26 | CCC(C)(C)C(=O)OC1=C(c2ccc(Cl)cc2Cl)C(=O)OC12CCCCC2 |  | inactive
27 | O=[N+]([O-])/N=C1\NCCN1Cc1ccc(Cl)nc1 |  | inactive
28 | N#CN |  | inactive
29 | CCS(=O)(=O)c1cccnc1S(=O)(=O)NC(=O)Nc1nc(OC)cc(OC)n1 | 2.37 µM (active) | 
30 | O=[N+]([O-])c1c(Cl)c(Cl)c(Cl)c(Cl)c1Cl | 3.97 µM (active) | 
31 | Oc1cc(Cl)ccc1Oc1ccc(Cl)cc1Cl |  | inactive
32 | CCN(CC)C(=O)SCc1ccc(Cl)cc1 |  | inactive
33 | Clc1ccccc1-c1nnc(-c2ccccc2Cl)nn1 | 9.05 µM (active) | 
34 | CC[C@H](C)[C@H]1O[C@]2(C=C[C@@H]1C)C[C@@H]1C[C@@H](C/C=C(\C)[C@@H](O[C@H]3C[C@H](OC)[C@@H](O[C@H]4C[C@H](OC)[C@@H](O)[C@H](C)O4)[C@H](C)O3)[C@@H](C)/C=C/C=C3\CO[C@@H]4[C@H](O)C(C)=C[C@@H](C(=O)O1)[C@]34O)O2 (tested in a mixture with another compound) |  | inactive
35 | CCC(C)Nc1c([N+](=O)[O-])cc(C(C)(C)C)cc1[N+](=O)[O-] (stereo not given) | 3.77 µM (active) | 
36 | CC1(c2ccc(Oc3ccccc3)cc2)OC(=O)N(Nc2ccccc2)C1=O (stereo not given) | 3.38 µM (active) | 
37 | C#CCN1C(=O)COc2cc(F)c(N3C(=O)C4=C(CCCC4)C3=O)cc21 |  | inactive
38 | CCOc1nc(NC)nc(NC(=O)NS(=O)(=O)c2ccccc2C(=O)OC)n1 | 20 µM (active) | 
39 | N#Cc1c(Cl)c(Cl)c(Cl)c(C#N)c1Cl |  | inactive
40 | COC(=O)c1ccccc1S(=O)(=O)NC(=O)N(C)c1nc(C)nc(OC)n1 |  | inactive
